# Measurements as given in PubChem BioAssay AID1117361 (Southern Research Institute, 2015).
# Hit rate of the full screen: of about 3,600 compounds, about 900 (25%) were called active. No rule for the calls is given here. Only a sample is shown. Measured potencies and affinities stand elsewhere.
# Target: Protein Tat (Human immunodeficiency virus type 1 group M subtype B (isolate HXB2)) (UniProt P04608)
# Assay: inhibitors of Tat binding to TAR RNA, dose response, counter-screen for Vif-APOBEC3G degradation inhibitor project, biochemical, fluorescence polarization, FAM-labeled TAR RNA (AID 1117361)
# Settings: outcome: dose series up to 100 µM unless noted; series mostly up to 100 µM
row,SMILES,outcome
1,CN1CCN(/C=C(\C#N)S(=O)(=O)c2ccc(Cl)cc2)CC1,inactive
2,S=C(NCc1ccccn1)Nc1ccc(Cl)c(Cl)c1,inactive
3,O=C(NCc1ccc(F)cc1)C1CCC(CNc2c(N3CCCCC3)c(=O)c2=O)CC1 (centres undefined),inactive
4,Cc1cc(C)cc(N(CC(=O)NCc2cccnc2)S(C)(=O)=O)c1,inactive
5,CCSc1nnc(NC(=O)c2cccc3ccccc23)s1,inactive
6,Cc1ccc(C(C)C)c(OCCN(C)C)c1,inactive
7,Cc1cc(C)cc(CC2CC(=O)N(c3ccc4c(c3)OCCO4)C2=O)c1 (centres undefined),inactive
8,COc1ccc(C2OC(=O)CC2C(=O)N2CCN(c3cc(Cl)ccc3C)CC2)cc1OC (centres undefined),inactive
9,CCOC(=O)C(C#N)(Cc1ccc2ccccc2n1)Cc1ccc2ccccc2n1,inactive
10,Cc1ccccc1NS(=O)(=O)c1ccc2[nH]cc(C(=O)N(C)Cc3ccco3)c(=O)c2c1,inactive
11,CC1CCCCN1CCCNC(=O)C1CCN(c2nc3ccccc3o2)CC1 (centres undefined),inactive
12,COc1ccccc1N1C(=O)CC(Sc2nccc(C)n2)C1=O (centres undefined),inactive
13,COc1ccccc1CNCC(=O)Nc1ccc(N2CCOCC2)cc1,inactive
14,CCN(CC)c1ccc(NC(=O)c2ccco2)cc1,inactive
15,O=C(Nc1ccc(COc2ccccc2)cc1)Oc1ccccc1N1CCOCC1,inactive
16,O=C1CC(NCc2ccco2)C(=O)N1CCc1ccccc1 (centres undefined),inactive
17,CCOc1ccc(Cl)cc1S(=O)(=O)N1CCN(c2ccc(F)cc2)CC1,inactive
18,O=C(CSc1ccc(Cl)cc1)c1ccco1,inactive
19,O=[N+]([O-])c1ccc(-c2c[nH]c(=S)[nH]2)cc1,inactive
20,CC1(C)OC(=O)C(=CNC(Cc2c[nH]c3ccccc23)C(=O)O)C(=O)O1 (centres undefined),inactive
21,CC(C)(C)c1ccc(OCC(=O)NCCN2CCCC2)cc1,inactive
22,Cc1ccc(S(=O)(=O)N2CCOCC2)cc1C(=O)Nc1nc2ccccc2[nH]1,inactive
23,CC(NC(=O)c1ccco1)C1CCCO1 (centres undefined),inactive

row,SMILES,outcome
1,CC1(C)Cc2c(cnn2-c2ccccc2)C(NC(=O)CCCN2CCCCC2=O)C1 (centres undefined),inactive
2,O=S(=O)(NCc1cn2ccsc2n1)c1cccs1,inactive
3,Nc1cccc2c1C(=O)N(C(=O)/C=C/c1cccc(Br)c1)C2=O,inactive
4,COc1ccc(NC(=O)O/N=C/c2ccccc2Cl)cc1,inactive
5,Cc1ccc(OCC(=O)NNC(=O)CCc2ccccc2)cc1,inactive
6,Cc1ccc(S(=O)(=O)N/N=C/c2ccc(OCC(=O)Nc3ccccc3Cl)cc2)cc1,inactive
7,COc1ccc(OC)c(NC(=O)CCN2CCC(C)CC2)c1,inactive
8,COc1ccccc1N(C)S(=O)(=O)c1ccc(C(=O)NC(C)(C)C)cc1,inactive
9,Cc1ccn(C(=O)c2cc3ccccc3oc2=O)n1,inactive
10,COc1ccc(-n2ncc3c(N4CCC(C(N)=O)CC4)ncnc32)cc1,inactive
11,CCOC(=O)CSc1nnc(CNC(=O)c2ccccc2OC)n1-c1ccc(OC)cc1,inactive
12,CCCn1c(SCC(=O)c2cc(C)ccc2C)n[nH]c1=O,inactive
13,Cc1cccc(-n2c(=O)cc(N3CCN(c4ccc(F)cc4)CC3)[nH]c2=O)c1,inactive
14,Cc1ccc(C)c(-n2c(SCC(N)=O)nnc2-c2ccccn2)c1,inactive
15,CCOc1ccc(-n2c(SCC(N)=O)nnc2-c2cccnc2)cc1,inactive
16,S=C1NC2(CCCCCC2)N=C1c1ccccc1,inactive
17,Cc1ccc(C)c(/C(O)=C2/C(=O)C(=O)N(CCN3CCOCC3)C2c2ccco2)c1 (centres undefined),inactive
18,COc1ccc(OC)c(NC(=O)CC2C(=O)NCCN2C(=O)Nc2cccc(Cl)c2)c1 (centres undefined),inactive
19,O=C(O)C1CCN(S(=O)(=O)/C=C/c2ccccc2)CC1,inactive
20,Cc1ccnc(N2CCC(C(=O)NNC(=O)c3ccccc3C)CC2)n1,inactive
21,CCn1c(CNC(=O)Cc2ccc(OC)cc2)nnc1SCC(=O)Nc1ccc(C(=O)O)cc1,inactive
22,Cc1nn(C(=O)c2cccnc2)c(C)c1C,inactive
23,COC(=O)Cc1c(C)nc2nc(-c3cccnc3)[nH]n2c1=O,inactive

row,SMILES,outcome
1,O=C(NCc1ccco1)C1CCCN(S(=O)(=O)c2cccc3nsnc23)C1 (centres undefined),inactive
2,c1ccc(SCc2nc3ccccc3[nH]2)cc1,inactive
3,COc1cc(/C=C(\C#N)c2nc3ccccc3[nH]2)c([N+](=O)[O-])cc1OCc1ccccc1,inactive
4,CC1(C)C2CCC1(CS(=O)(=O)Nc1cccc(S(N)(=O)=O)c1)C(=O)C2 (centres undefined),inactive
5,COc1ccc(N2CCN(C(=O)c3c(-c4ccccc4)noc3C)CC2)cc1,inactive
6,COc1ccc(OC)c(NC(=O)NCc2ccc(F)cc2)c1,inactive
7,COc1ccc(NC(=O)c2c(OC)cccc2OC)c(OC)c1,inactive
8,Cn1nc(CC(=O)NCCN2C(=O)CSC2=O)c2ccccc2c1=O,inactive
9,CCOc1ccc(-n2c(SCC(=O)Nc3cc(C)on3)nnc2-c2c[nH]c3ccccc23)cc1,inactive
10,COc1cccc(NC(=O)Nc2nnc(N3C(C)CCCC3C)s2)c1 (centres undefined),inactive
11,COC(=O)c1cc(=O)n(Cc2ccc3c(c2)OCO3)c(=Nc2ccc(F)c(Cl)c2)s1,inactive
12,COCCn1c(SCC(=O)Nc2ccccc2F)nc2c([nH]c3ccccc32)c1=O,inactive
13,O=C(O)CN1C(=O)CSc2ccccc21,inactive
14,COc1ccc(Nc2nc3ccccc3nc2-n2nc(C)cc2C)cc1,inactive
15,COc1ccc(NC2=NC(C)(CO)CS2)cc1 (centres undefined),inactive
16,CCOC(=O)C(C(=O)OCC)C(CC(=O)C1CC1)c1ccccc1 (centres undefined),inactive
17,CCCCCCCCNc1ncnc2ccccc12,inactive
18,O=C(O)/C=C/C(=O)NNc1ncnc2ccccc12,inactive
19,O=C(CSc1nnc(CNC(=O)c2ccccc2F)o1)c1ccccc1,inactive
20,CCc1ccccc1NC(=O)c1cc2ncc(Br)cn2n1,inactive
21,COc1ccc(Br)c(C(=O)NC(C)(C)CO)c1,inactive
22,O=[N+]([O-])c1ccc2c([N+](=O)[O-])ccc3c2c1CC3,inactive
23,CCC(=O)Nc1cccc(-c2nc3ccccc3c(=O)o2)c1,inactive

row,SMILES,outcome
1,O=C(O)CSCc1c(F)cccc1Cl,inactive
2,CC(C(=O)NCC1CCCCC1)N(C)Cc1ccc(Br)cc1 (centres undefined),inactive
3,O=S(=O)(O)c1cccc2c(N=Nc3ccc(O)c4ncccc34)cccc12,inactive
4,O=C(c1ccccc1)c1ccc(OC(=O)N2CCOCC2)cc1,inactive
5,CCOC(=O)C1CCN(C(=O)c2ccc3snnc3c2)CC1,inactive
6,CC(C)CCNC(=O)c1ccc2c(SCC(=O)O)c3c(nc2c1)CCC3,inactive
7,CCOC(=O)N1CCN(C(=O)c2ccc(NC(=O)c3ccc(C)cc3)cc2)CC1,inactive
8,CCC(CC)C(=O)Nc1cccc(C(=O)N2CCOCC2)c1,inactive
9,O=C(c1ccc(-n2cnnn2)cc1)N1CCOCC1,inactive
10,O=C(Nc1cccc(S(=O)(=O)N2CCCCC2)c1)c1ccc2c(=O)n3c(nc2c1)CCCCC3,inactive
11,O=C(NNC(=O)c1ccccc1-n1cccc1)c1ccc(Cl)c(Cl)c1,inactive
12,CC(C)(C)NC(=O)c1cnn2c1NC(c1ccc(F)cc1)CC2C(F)(F)F (centres undefined),inactive
13,CN(C)C=NC(=O)/C(C#N)=C1\CCc2ccccc2N1,inactive
14,Nn1c(SCC(=O)NCCc2ccc(F)cc2)nnc1C1CCCCC1,inactive
15,COc1ccccc1CNC(=O)CCS(=O)(=O)c1ccc2c(c1)CCCN2C(C)=O,inactive
16,CCOC(=O)Nc1ccc2c(CN3C(=O)NC4(CCCC4)C3=O)cc(=O)oc2c1,inactive
17,Cc1ccc(N(CN2C(=O)C3CC=CCC3C2=O)C(=O)c2ccco2)cc1Cl (centres undefined),inactive
18,CCc1[nH]nc2c1C1(CCN(C(=O)OCc3ccccc3)CC1)C(C#N)=C(N)O2,inactive
19,Cc1[nH]c2ccccc2c1Cc1nnc(SCc2ccccc2)o1,inactive
20,Cn1cc(CN2CCN(CCO)CC2)c(-c2ccc(Oc3ccccc3)cc2)n1,inactive
21,CCc1c(O)nc(N2CCN(Cc3ccccc3)CC2)[nH]c1=O,inactive
22,O=c1ccccn1Cc1c(F)cccc1Cl,inactive
23,CCOC(=O)c1cnc(-c2ccccc2)nc1Oc1ccc(C)cc1,inactive

row,SMILES,outcome
1,CCOc1ccc(C(=O)N2CCCN(C(=O)c3ccc(OCC)cc3)CC2)cc1,inactive
2,CCOC(=O)Cn1c(=O)n(CC(=O)OCC)c2ccccc21,inactive
3,CCOc1ccccc1NC(=O)Cn1c(-c2ccc(Cl)cc2)noc1=O,inactive
4,CCOc1ccccc1CNC(=O)Cn1c(=O)oc2ccccc21,inactive
5,CCOc1ccc(-n2c(C)nc(O)c2N=Nc2ccccc2)cc1,inactive
6,Cc1sc(NC(=O)CN2CCOCC2)nc1-c1ccc2c(c1)CCN2S(=O)(=O)c1ccccc1,inactive
7,COc1ccccc1NC(=O)COC(=O)c1c(NC(C)=O)sc(C)c1C,inactive
8,CCOc1ccc(-n2c(SC)nc3c(c2=O)SCC3)cc1,inactive
9,CC(C)Oc1ccc(CNCC2(O)CCOC(C)(C)C2)cc1 (centres undefined),inactive
10,Cc1sc(NC(=O)CSc2nnnn2C(C)C)c(C#N)c1C,inactive
11,CNc1sc(C(=O)c2cccs2)c(N)c1-c1nc2ccccc2s1,inactive
12,COCCNC(=O)CN1C(=O)CSc2ncccc21,inactive
13,CC(=O)OC1OCCOC1NC(=S)Nc1ccc(C)cc1 (centres undefined),inactive
14,COc1ccc(OCc2nnc3n2N=C(c2ccc(OC)cc2)CS3)cc1,inactive
15,CCn1c(SCC(=O)c2ccc(F)cc2)nnc1-c1ccoc1C,inactive
16,COc1ccc(C(=O)O)cc1S(=O)(=O)N1CCCc2ccccc21,inactive
17,COC(=O)CSc1nnc(-c2ccccc2OC)n1-c1ccc(C)cc1,inactive
18,CCOc1cc(C)c(Cl)cc1S(=O)(=O)NCc1ccco1,inactive
19,CCCCOc1ccccc1C1NC(=O)NC(C)=C1C(=O)OCc1ccco1 (centres undefined),inactive
20,Oc1cc2c(cc1O)[C@@H](c1ccccc1)CNCC2,inactive
21,CC1CCc2cc(F)ccc2N1C(=O)CSc1nnc(-c2cccs2)n1C (centres undefined),inactive
22,CCOc1cc(S(=O)(=O)NCc2ccccn2)c(C)cc1C,inactive
